Source: the supplement of paper PMC6555819

Legend:
Experiment in all cases: PBM binding z-score (relative to random genomic background probes); higher = stronger binding; sequences stand for … in GC…GCGATTGACAGCGTAGAATGAAGG
[1] = tested on: FXR:RXRa (NR concentration 270 nM, RXRa partner concentration 90 nM)
How it was run: (§1)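 For binding z-scores, the reference was random background probes on custom Agilent 4×180K protein-binding microarrays. These arrays were incubated 1 h with ligand-free nuclear receptor dimers in PBS pH 7.4, 2% milk, 0.02% Triton X-100, 1 mM DTT, 0.2 mg/mL BSA and 0.4 mg/ml salmon testes DNA. Fluorescence was scanned after antibody detection of each partner (one per run) and regression-normalized.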

[2] = tested on: LXRa:RXRa (NR concentration 270 nM, RXRa partner concentration 90 nM)
How it was run: as §1

[3] = tested on: LXRa homodimer (NR concentration 270 nM)
How it was run: as §1

[4] = tested on: LXRb:RXRa (NR concentration 270 nM, RXRa partner concentration 90 nM)
How it was run: as §1

[5] = tested on: LXRb homodimer (NR concentration 270 nM)
How it was run: as §1

[6] = tested on: PPARa:RXRa (NR concentration 270 nM, RXRa partner concentration 90 nM)
How it was run: as §1

[7] = tested on: PPARg:RXRa (NR concentration 180 nM, RXRa partner concentration 90 nM)
How it was run: as §1

[8] = tested on: PPARg:RXRa 270nM:90nM, anti-RXR (NR concentration 270 nM, RXRa partner concentration 90 nM)
How it was run: as §1

[9] = tested on: PPARg:RXRa 30nM:10nM, anti-RXR (NR concentration 30 nM, RXRa partner concentration 10 nM)
How it was run: as §1

[10] = tested on: PPARg:RXRa 90nM:30nM, anti-RXR (NR concentration 90 nM, RXRa partner concentration 30 nM)
How it was run: as §1

[11] = tested on: PPARg:RXRa DBDmut IVT, anti-RXR (DBD mutation: RXRa K156A/R161A, NR concentration 270 nM, RXRa partner concentration 90 nM)
How it was run: as §1

[12] = tested on: PPARg:RXRa IVT, anti-PPARg (NR concentration 270 nM, RXRa partner concentration 90 nM)
How it was run: as §1

[13] = tested on: PPARg DBDmut:RXRa IVT, anti-PPARg (DBD mutation: PPARg1 K132A/R137A, NR concentration 270 nM, RXRa partner concentration 90 nM)
How it was run: as §1

[14] = tested on: PPARg DBDmut IVT, anti-PPARg (DBD mutation: PPARg1 K132A/R137A, NR concentration 270 nM)
How it was run: as §1

[15] = tested on: PPARg homodimer (NR concentration 180 nM)
How it was run: as §1

[16] = tested on: PXR:RXRa (NR concentration 270 nM, RXRa partner concentration 90 nM)
How it was run: as §1

[17] = tested on: PXR homodimer (NR concentration 270 nM)
How it was run: as §1

[18] = tested on: RARa:RXR (NR concentration 270 nM, RXRa partner concentration 90 nM)
How it was run: as §1

[19] = tested on: RARa homodimer (NR concentration 270 nM)
How it was run: as §1

[20] = tested on: RARb:RXRa (NR concentration 270 nM, RXRa partner concentration 90 nM)
How it was run: as §1

ATCGAAAGGTCGTGTGGTGAGTATACAGAAAGGC
PBM binding z-score [1]: 4.91
PBM binding z-score [2]: 4.22
PBM binding z-score [3]: 0.724
PBM binding z-score [4]: 3.43
PBM binding z-score [5]: 1.53
PBM binding z-score [6]: 4.84
PBM binding z-score [7]: 3.01
PBM binding z-score [8]: 3.37
PBM binding z-score [9]: 1.38
PBM binding z-score [10]: 2.57
PBM binding z-score [11]: 0.568
PBM binding z-score [12]: 1.69
PBM binding z-score [13]: 2.41
PBM binding z-score [14]: 1.23
PBM binding z-score [15]: 2.3
PBM binding z-score [16]: 3.25
PBM binding z-score [17]: 0.999
PBM binding z-score [18]: 3.74
PBM binding z-score [19]: 1.51
PBM binding z-score [20]: 3.6

CCTACGGGGCCATCAGGTCATTGATATCAACGTT
PBM binding z-score [1]: 2.38
PBM binding z-score [2]: 1.72
PBM binding z-score [3]: 0.922
PBM binding z-score [4]: 1.91
PBM binding z-score [5]: -0.245
PBM binding z-score [6]: 2.46
PBM binding z-score [7]: 1.25
PBM binding z-score [8]: 1.88
PBM binding z-score [9]: 0.224
PBM binding z-score [10]: 0.958
PBM binding z-score [11]: 1.08
PBM binding z-score [12]: 2.4
PBM binding z-score [13]: -0.644
PBM binding z-score [14]: -0.657
PBM binding z-score [15]: 1.9
PBM binding z-score [16]: 2.18
PBM binding z-score [17]: 0.639
PBM binding z-score [18]: 2.97
PBM binding z-score [19]: 0.686
PBM binding z-score [20]: 2.86

CAAACTAGGTCATGAAAGGTCAAAGTCGAATGAC
PBM binding z-score [1]: 7.56
PBM binding z-score [2]: 8.15
PBM binding z-score [3]: 8.41
PBM binding z-score [4]: 7.23
PBM binding z-score [5]: 2.86
PBM binding z-score [6]: 6.78
PBM binding z-score [7]: 9.71
PBM binding z-score [8]: 8.12
PBM binding z-score [9]: 6.46
PBM binding z-score [10]: 8.38
PBM binding z-score [11]: 8.27
PBM binding z-score [12]: 8.84
PBM binding z-score [13]: 5.43
PBM binding z-score [14]: 7.62
PBM binding z-score [15]: 9.18
PBM binding z-score [16]: 7.23
PBM binding z-score [17]: 2.71
PBM binding z-score [18]: 7.33
PBM binding z-score [19]: 4.32
PBM binding z-score [20]: 5.36

CTACCAAGGTGCACAAGGTCGTTGATTACTATTC
PBM binding z-score [1]: 0.933
PBM binding z-score [2]: 1.22
PBM binding z-score [3]: 0.723
PBM binding z-score [4]: 1.74
PBM binding z-score [5]: -0.173
PBM binding z-score [6]: 1.69
PBM binding z-score [7]: 0.548
PBM binding z-score [8]: 0.538
PBM binding z-score [9]: -0.186
PBM binding z-score [10]: 0.246
PBM binding z-score [11]: 0.47
PBM binding z-score [12]: 0.223
PBM binding z-score [13]: 0.019
PBM binding z-score [14]: -0.417
PBM binding z-score [15]: 0.705
PBM binding z-score [16]: 1.86
PBM binding z-score [17]: 1.22
PBM binding z-score [18]: 1.87
PBM binding z-score [19]: 0.655
PBM binding z-score [20]: 1.29

ATAAGTAGGTTATCGGGTCATTCAGTTTGCGCAT
PBM binding z-score [1]: 3.42
PBM binding z-score [2]: 3.08
PBM binding z-score [3]: 1.77
PBM binding z-score [4]: 3.11
PBM binding z-score [5]: 1.39
PBM binding z-score [6]: 5.07
PBM binding z-score [7]: 7.54
PBM binding z-score [8]: 6.6
PBM binding z-score [9]: 3.83
PBM binding z-score [10]: 6.09
PBM binding z-score [11]: 7.58
PBM binding z-score [12]: 7.8
PBM binding z-score [13]: 5.22
PBM binding z-score [14]: 5.33
PBM binding z-score [15]: 3.5
PBM binding z-score [16]: 3.91
PBM binding z-score [17]: 7.66
PBM binding z-score [18]: 3.84
PBM binding z-score [19]: 2.2
PBM binding z-score [20]: 2.61

CGTAGCAGGCCAATCTGGGTCACTCAAGGCTTGA
PBM binding z-score [1]: 0.309
PBM binding z-score [2]: 0.88
PBM binding z-score [3]: -0.711
PBM binding z-score [4]: 0.262
PBM binding z-score [5]: -0.737
PBM binding z-score [6]: 2.6
PBM binding z-score [7]: 2.21
PBM binding z-score [8]: 2.03
PBM binding z-score [9]: -0.188
PBM binding z-score [10]: 1.08
PBM binding z-score [11]: 4.39
PBM binding z-score [12]: 5.41
PBM binding z-score [13]: 0.0881
PBM binding z-score [14]: -0.653
PBM binding z-score [15]: 0.384
PBM binding z-score [16]: 1.07
PBM binding z-score [17]: -0.642
PBM binding z-score [18]: 1.47
PBM binding z-score [19]: -0.582
PBM binding z-score [20]: 1.48

TCTGCTAGGTCAACTATGGTCAGCTAATCTGCTA
PBM binding z-score [1]: 4.09
PBM binding z-score [2]: 3.35
PBM binding z-score [3]: 0.302
PBM binding z-score [4]: 2.35
PBM binding z-score [5]: 0.258
PBM binding z-score [6]: 3.65
PBM binding z-score [7]: 2.72
PBM binding z-score [8]: 3.29
PBM binding z-score [9]: 2.15
PBM binding z-score [10]: 2.81
PBM binding z-score [11]: 3.77
PBM binding z-score [12]: 4.24
PBM binding z-score [13]: 0.825
PBM binding z-score [14]: 0.277
PBM binding z-score [15]: 1.55
PBM binding z-score [16]: 2.47
PBM binding z-score [17]: -0.42
PBM binding z-score [18]: 2.76
PBM binding z-score [19]: 0.288
PBM binding z-score [20]: 4.38

ATAAGTAGGTTAAGGGTCATTCAGGTTGGTTCGC
PBM binding z-score [1]: 4.91
PBM binding z-score [2]: 4.67
PBM binding z-score [3]: 3.52
PBM binding z-score [4]: 4.65
PBM binding z-score [5]: 2.15
PBM binding z-score [6]: 6.55
PBM binding z-score [7]: 12
PBM binding z-score [8]: 9.92
PBM binding z-score [9]: 10.7
PBM binding z-score [10]: 11.2
PBM binding z-score [11]: 7.68
PBM binding z-score [12]: 7.64
PBM binding z-score [13]: 2.34
PBM binding z-score [14]: 2.31
PBM binding z-score [15]: 5.84
PBM binding z-score [16]: 5.44
PBM binding z-score [17]: 4.03
PBM binding z-score [18]: 6.12
PBM binding z-score [19]: 3
PBM binding z-score [20]: 3.75
